Drawing on the supplement of paper PMC8877412, this text covers cell viability for 32 compounds.

Where a name gives a salt, the structure may show the parent alone. ± gives the uncertainty stated by the source.

In the test the test system is NCC-PMP1-C1. The experiment in a line: cell viability relative to DMSO control; higher = less growth inhibition. The settings on record: 10 µM; 72 h. How it is done:
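NCC-PMP1-C1 pseudomyxoma peritonei cells were seeded in 384-well plates coated with Matrigel and MEF (1e4 cells). Viability was read after 72 h by CCK-8 and expressed as % of the DMSO control, mean ± SD of duplicates.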
As usually defined, the cell viability is a read-out of living cells in per cent, often relative to untreated cells. With `C/C=C1\NC(=O)[C@H]2CSSCC/C=C/[C@H](CC(=O)N[C@H](C(C)C)C(=O)N2)OC(=O)[C@H](C(C)C)NC1=O` [Romidepsin (FK228, Depsipeptide)], the cell viability worked out at 22.2 ± 22%.
The value for `C[C@@]12C[C@@]3(O)O[C@@H](O1)[C@]1(COC(=O)c4ccccc4)[C@H]3C[C@@]12O[C@@H]1O[C@H](CO)[C@@H](O)[C@H](O)[C@H]1O` [Paeoniflorin] was 78.6 ± 9%; that for `Nc1cccc2c1CN(C1CCC(=O)NC1=O)C2=O` (configuration not stated) [Lenalidomide] was 106 ± 3.2%; that for `Cc1ccc(F)c(NC(=O)Nc2ccc(-c3cccc4[nH]nc(N)c34)cc2)c1` [Linifanib (ABT-869)] was 45.2 ± 6.3%.
The value for `Clc1ccc(Nc2nnc(Cc3ccncc3)c3ccccc23)cc1` [Vatalanib (PTK787) 2HCl] was 84.5 ± 1.8%; that for `O=C(O)CCCN1CCC(O[C@@H](c2ccc(Cl)cc2)c2ccccn2)CC1` [Bepotastine Besilate] was 2.73 ± 16%; that for `CC[C@@H]1/C=C(\C)C[C@H](C)C[C@H](OC)[C@H]2O[C@@](O)(C(=O)C(=O)N3CCCC[C@H]3C(=O)O[C@H](/C(C)=C/[C@@H]3CC[C@H](Cl)[C@H](OC)C3)[C@H](C)[C@@H](O)CC1=O)[C@H](C)C[C@@H]2OC` [Pimecrolimus] was 78.1 ± 5.1%.
With `CCN1CCN(c2ccc(Nc3cc(N(C)C(=O)Nc4c(Cl)c(OC)cc(OC)c4Cl)ncn3)cc2)CC1`, the cell viability worked out at 56.5 ± 0.47%.
Take `CC(=O)OCC(CCn1cnc2cnc(N)nc21)COC(C)=O` [Famciclovir]: the cell viability stood at 94.3 ± 12%.
The value for `CC(C)(OCc1nn(Cc2ccccc2)c2ccccc12)C(=O)O` [Bindarit] was 104 ± 7.1%.
The value for `Cn1nnc2c(C(N)=O)ncn2c1=O` [Temozolomide] was 118 ± 5.8%; that for `N#CC[C@H](C1CCCC1)n1cc(-c2ncnc3[nH]ccc23)cn1` was 83.6 ± 8.2%.
To `COc1cc(N2CCC(N3CCN(C)CC3)CC2)ccc1Nc1ncc(Cl)c(Nc2ccccc2S(=O)(=O)C(C)C)n1` belongs 38.3 ± 2.1%.
As to `CNC(=O)c1cc(Oc2ccc(NC(=O)Nc3ccc(Cl)c(C(F)(F)F)c3)c(F)c2)ccn1` [Regorafenib (BAY 73-4506)], the cell viability stood at 147 ± 11%.
To `CC(C)(C#N)c1cc(Cn2cncn2)cc(C(C)(C)C#N)c1` [Anastrozole] belongs 110 ± 6.5%.
The value for `Cc1cccc(N(C)C(=S)Oc2ccc3ccccc3c2)c1` [Tolnaftate] was 101 ± 19%.
The value for `O=C(Nc1nc2cccc(-c3ccc(CN4CCS(=O)(=O)CC4)cc3)n2n1)C1CC1` [Filgotinib (GLPG0634)] was 93.7 ± 8.6%; that for `Nc1nc(Cl)nc2c1ncn2[C@H]1C[C@H](O)[C@@H](CO)O1` [Cladribine] was 97.8 ± 1.1%.
As for `COc1cc2nccc(Oc3ccc(NC(=O)NC4CC4)c(Cl)c3)c2cc1C(N)=O` [Lenvatinib (E7080)], the cell viability worked out at 69.6 ± 2%.
`CN(CCOc1ccc(CC2SC(=O)NC2=O)cc1)c1ccccn1` (configuration not stated) [Rosiglitazone]: the cell viability is 101 ± 3.3%.
To `CCCCNc1ncc(-c2ccc(CN3CCOCC3)cn2)c(NC2CCC(O)CC2)n1` (configuration not stated) belongs 43.4 ± 2%; to `O=C(CCBr)N1CCN(C(=O)CCBr)CC1` [Pipobroman-D8], 84 ± 7.7%.
In the case of `CNNCc1ccc(C(=O)NC(C)C)cc1` [Procarbazine HCl], the cell viability was 100 ± 22%.
To `Cc1nc(Nc2ncc(C(=O)Nc3c(C)cccc3Cl)s2)cc(N2CCN(CCO)CC2)n1` [Dasatinib Monohydrate] belongs 41.1 ± 8.4%; to `COc1cc2ncnc(Nc3ccc(F)c(Cl)c3)c2cc1OCCCN1CCOCC1` [Gefitinib(ZD1839)], 85.16 ± 0.73%; to `CC(C)(C)c1cc(NC(=O)Nc2ccc(-c3cn4c(n3)sc3cc(OCCN5CCOCC5)ccc34)cc2)no1` [Quizartinib (AC220)], 78.9%.
As for `O=C(O)C(=O)O.[NH-][C@@H]1CCCC[C@H]1[NH-].[Pt+2]` [Oxaliplatin], the cell viability was 103 ± 15%.
The value for `COc1cccc2c1C(=O)c1c(O)c3c(c(O)c1C2=O)C[C@@](O)(C(C)=O)C[C@@H]3O[C@H]1C[C@H](N)[C@H](O)[C@H](C)O1` [Daunorubicin HCl] was -1.33 ± 0.2%; that for `CC[C@H](Nc1ncnc2[nH]cnc12)c1nc2cccc(F)c2c(=O)n1-c1ccccc1` [CAL-101 (Idelalisib, GS-1101)] was 73.5 ± 9.8%; that for `C#Cc1cccc(Nc2ncnc3cc(OCCOC)c(OCCO)cc23)c1` was 49.1 ± 7.9%.
The value for `C=CC(=O)Nc1cc(Nc2nccc(-c3cn(C)c4ccccc34)n2)c(OC)cc1N(C)CCN(C)C` [Osimertinib (AZD9291)] was 4.44 ± 0.89%.
Regarding `O=C1NC(=O)[C@@H](c2cn3c4c(cccc24)CCC3)[C@@H]1c1c[nH]c2ccccc12` [Tivantinib (ARQ 197)], the cell viability was 79.8 ± 7.7%.
